Measurements from the supplement of paper PMC8728848.
Only a selection was taken, and the strongest signals are over-represented in it overall.

Experiments:
Experiment in all cases: glycan array binding signal (z-score within array); higher = stronger binding
Details in all cases: glycan notation: IUPAC condensed, linker removed
[1] = target: Fuc(a1-2)Gal(b1-3)GalNAc(a1-3)[Fuc(a1-2)]Gal(b1-4)GlcNAc
How it was run: (§1)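 Glycan array data came from 3228 arrays in the Consortium for Functional Glycomics database, and only arrays with an available protein sequence were kept. Glycan names were put into IUPAC-condensed notation, and columns mapping to the same glycan were averaged. The binding signal is a within-array Z-score, averaged across arrays of one protein sequence run at different concentrations or buffers and across linkers. A negative Z-score can be read as non-binding.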

[2] = target: Fuc(a1-2)Gal(b1-3)GlcNAc(b1-2)Man(a1-3)[Fuc(a1-2)Gal(b1-3)GlcNAc(b1-2)Man(a1-6)]Man(b1-4)GlcNAc(b1-4)[Fuc(a1-6)]GlcNAc
How it was run: as §1

[3] = target: Fuc(a1-2)Gal(b1-3)GlcNAc(b1-3)Gal(b1-4)Glc
How it was run: as §1

[4] = target: Fuc(a1-2)Gal(b1-3)GlcNAc(b1-3)[Gal(b1-4)GlcNAc(b1-6)]Gal(b1-4)Glc
How it was run: as §1

[5] = target: Fuc(a1-2)Gal3S(b1-4)GlcNAc
How it was run: as §1

[6] = target: Fuc(a1-2)[Gal(a1-3)]Gal(b1-3)GlcNAc(b1-2)Man(a1-3)[Fuc(a1-2)[Gal(a1-3)]Gal(b1-3)GlcNAc(b1-2)Man(a1-6)]Man(b1-4)GlcNAc(b1-4)[Fuc(a1-6)]GlcNAc
How it was run: as §1

[7] = target: Fuc(a1-2)[Gal(a1-3)]Gal(b1-4)GlcNAc(b1-3)[Fuc(a1-2)[Gal(a1-3)]Gal(b1-4)GlcNAc(b1-6)]GalNAc
How it was run: as §1

[8] = target: Fuc(a1-2)[Gal(a1-3)]Gal(b1-4)[Fuc(a1-3)]GlcNAc(b1-3)GalNAc
How it was run: as §1

[9] = target: Fuc(a1-2)[GalNAc(a1-3)]Gal
How it was run: as §1

[10] = target: Fuc(a1-2)[GalNAc(b1-3)]Gal
How it was run: as §1

[11] = target: Fuc(a1-3)[Gal(b1-4)]GlcNAc(b1-2)Man
How it was run: as §1

[12] = target: Fuc(a1-3)[Gal(b1-4)]GlcNAc(b1-3)Gal(b1-4)[Fuc(a1-3)]GlcNAc
How it was run: as §1

[13] = target: Fuc(a1-3)[Gal(b1-4)]GlcNAc(b1-3)Gal(b1-4)[Fuc(a1-3)]GlcNAc(b1-3)Gal(b1-4)[Fuc(a1-3)]GlcNAc
How it was run: as §1

[14] = target: Fuc(a1-3)[Gal(b1-4)]GlcNAc(b1-3)GalNAc
How it was run: as §1

Fuc(a1-4)GlcNAc = target: Fuc(a1-4)GlcNAc
How it was run: as §1

Gal(a1-3)Gal(b1-3)GlcNAc = target: Gal(a1-3)Gal(b1-3)GlcNAc
How it was run: as §1

[15] = target: Gal(a1-3)Gal(b1-4)GlcNAc(b1-2)Man(a1-3)[Gal(a1-3)Gal(b1-4)GlcNAc(b1-2)Man(a1-6)]Man(b1-4)GlcNAc(b1-4)GlcNAc
How it was run: as §1

[16] = target: Gal(a1-3)[Gal(a1-4)]Gal(b1-4)GlcNAc
How it was run: as §1

[17] = target: Gal(b1-3)GalNAc(b1-4)[Neu5Ac(a2-3)]Gal(b1-4)Glc
How it was run: as §1

Gal(b1-3)GlcNAc(b1-2)Man = target: Gal(b1-3)GlcNAc(b1-2)Man
How it was run: as §1

[18] = target: Gal(b1-3)GlcNAc(b1-2)Man(a1-3)[GlcNAc(b1-4)][Gal(b1-3)GlcNAc(b1-2)Man(a1-6)]Man(b1-4)GlcNAc(b1-4)GlcNAc
How it was run: as §1

[19] = target: Gal(b1-3)GlcNAc(b1-3)Gal(b1-3)GlcNAc
How it was run: as §1

Gal(b1-4)Glc = target: Gal(b1-4)Glc
How it was run: as §1

Gal(b1-4)GlcNAc(b1-2)Man = target: Gal(b1-4)GlcNAc(b1-2)Man
How it was run: as §1

[20] = target: Gal(b1-4)GlcNAc(b1-2)[Gal(b1-4)GlcNAc(b1-4)]Man(a1-3)[Gal(b1-4)GlcNAc(b1-2)Man(a1-6)]Man(b1-4)GlcNAc(b1-4)GlcNAc
How it was run: as §1

[21] = target: Gal(b1-4)GlcNAc(b1-3)Gal(b1-4)GlcNAc
How it was run: as §1

[22] = target: Gal(b1-4)GlcNAc(b1-3)Gal(b1-4)GlcNAc(b1-3)Gal(b1-4)GlcNAc(b1-2)Man(a1-3)[Gal(b1-4)GlcNAc(b1-3)Gal(b1-4)GlcNAc(b1-3)Gal(b1-4)GlcNAc(b1-2)Man(a1-6)]Man(b1-4)GlcNAc(b1-4)[Fuc(a1-6)]GlcNAc
How it was run: as §1

[23] = target: Gal(b1-4)GlcNAc(b1-3)Gal(b1-4)GlcNAc(b1-3)[Gal(b1-4)GlcNAc(b1-3)Gal(b1-4)GlcNAc(b1-6)]GalNAc
How it was run: as §1

[24] = target: Gal3S(b1-4)[Fuc(a1-3)]GlcNAc
How it was run: as §1

GalNAc(a1-3)GalNAc = target: GalNAc(a1-3)GalNAc
How it was run: as §1

B1: SP16665A-bot-344-23-344 (Bacteroides ovatus) (protein)
chain: SDNEFPDFDYQTVYFANQYGLRTIELGESEFVDNTLDNQHKMVIKAAWGGGYTNRNNVVINFKVDESLCDNLYFKDTDQPLVPMPASYYTLASDRIAIPKGQIMAGVEVQLTDDFFADEKSISENYVIPLLMTNVQGADSILQGKPVVENPVLTNAGDWSILPQNFVLYAVKYVNPWHGEYLRRGIDHATVAGTSKDIIRHEQFVENDEVVNISTKSMKDNLLTLKTKDESGKDISYTVRLSFAEDGSCTVHSGSQNVVVSGSGKFVSKGEKNSLGGKDRNAIYLDYTVNLTDNNIQLATKDTLVLRTRNVYGGKSLEVVRK
[1]
  glycan array binding signal (z-score): -0.235
[2]
  glycan array binding signal (z-score): 0.285
[3]
  glycan array binding signal (z-score): -0.208
[4]
  glycan array binding signal (z-score): -0.461
[5]
  glycan array binding signal (z-score): 0.29
[6]
  glycan array binding signal (z-score): -0.333
[7]
  glycan array binding signal (z-score): 8.34
[8]
  glycan array binding signal (z-score): -0.571
[9]
  glycan array binding signal (z-score): -0.372
[10]
  glycan array binding signal (z-score): -0.266
[11]
  glycan array binding signal (z-score): 0.187
[12]
  glycan array binding signal (z-score): -0.237
[13]
  glycan array binding signal (z-score): 0
[14]
  glycan array binding signal (z-score): -0.329
Fuc(a1-4)GlcNAc
  glycan array binding signal (z-score): 19.1
Gal(a1-3)Gal(b1-3)GlcNAc
  glycan array binding signal (z-score): 0.959
[15]
  glycan array binding signal (z-score): 0.709
[16]
  glycan array binding signal (z-score): 1.28
[17]
  glycan array binding signal (z-score): -0.5
Gal(b1-3)GlcNAc(b1-2)Man
  glycan array binding signal (z-score): 2.76
[18]
  glycan array binding signal (z-score): -0.153
[19]
  glycan array binding signal (z-score): 0.024
Gal(b1-4)Glc
  glycan array binding signal (z-score): -0.451
Gal(b1-4)GlcNAc(b1-2)Man
  glycan array binding signal (z-score): 1.02
[20]
  glycan array binding signal (z-score): -0.051
[21]
  glycan array binding signal (z-score): -0.125
[22]
  glycan array binding signal (z-score): 2.77
[23]
  glycan array binding signal (z-score): 0.116
[24]
  glycan array binding signal (z-score): -0.285
GalNAc(a1-3)GalNAc
  glycan array binding signal (z-score): 1.35
